ARNT-TACC3 inh: disruptors of human ARNT/TACC3 interaction; AID 623870; AlphaScreen His-ARNT PAS-B/GST-TACC3 binding, luminescence; TACC3 fragment carries E629A point mutation; inhibition, % at 9.99 µM; 0.66% of 390,000 active;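 active means mean inhibition of replicates at least 50% and at least half of replicates each reaching 50%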
Rin1-Abl PPI inh: human Rin1-Abl interaction inhibition | 0.4% of 360,000 active | TR-FRET Rin1/Abl binding, biochemical | AID 588664 | P00519+Q13671 | inhibition, % at 7.35 µM; in the data active means inhibition above about 5%, passing the limit was not always enough
AI-2 QS modul: Vibrio harveyi AI-2 quorum sensing modulation; Vibrio harveyi JMH597 AI-2 luminescence/OD600 ratio, 9 h; stronger effect = lower value; strain lacks LuxN and CqsS sensors; 0 = neutral-control median; AID 2094; activity change, % at 7.5 µM; 0.4% of 300,000 active; in the data active means activity change below about -75%, passing the limit was not always enough;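 further: luminescence divided by OD600 gain over 9 h not by final OD600 alone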
sPLA2-III inh: Blocks human group III sPLA2 activity; QFRET BODIPY PC-A2 liposome hydrolysis, fluorescence; inhibition, % at 12.2 µM; 0.56% of 370,000 active;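 active means inhibition above mean plus 3 SD of compounds lying within the high and low control bounds, cut at about 19% in these data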
Target sequence (Q9NZ20 whole entry, looked up): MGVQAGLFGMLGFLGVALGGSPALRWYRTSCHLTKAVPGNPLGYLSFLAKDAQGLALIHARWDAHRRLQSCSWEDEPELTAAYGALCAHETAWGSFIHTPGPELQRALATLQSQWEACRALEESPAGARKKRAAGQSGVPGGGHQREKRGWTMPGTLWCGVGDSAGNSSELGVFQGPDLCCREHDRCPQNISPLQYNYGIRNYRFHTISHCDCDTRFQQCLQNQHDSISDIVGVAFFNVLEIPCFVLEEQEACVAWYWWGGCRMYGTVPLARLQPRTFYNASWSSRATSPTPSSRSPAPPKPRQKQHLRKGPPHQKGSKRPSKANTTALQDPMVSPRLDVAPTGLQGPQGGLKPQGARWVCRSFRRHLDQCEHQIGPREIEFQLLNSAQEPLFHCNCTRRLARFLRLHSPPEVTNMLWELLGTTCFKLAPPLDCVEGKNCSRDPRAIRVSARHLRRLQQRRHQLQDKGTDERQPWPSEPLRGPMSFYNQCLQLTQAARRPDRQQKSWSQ
Hits are given with their value. Compounds with a hit are over-represented: about 1.5% of the library has one in this group of screens.

How did Cc1ccc(NC(=O)CCC(=O)N/N=C/c2ccc(O)cc2O)cc1 do in these assays?
ARNT-TACC3 inh: 71; Rin1-Abl PPI inh: inactive; AI-2 QS modul: inactive; sPLA2-III inh: inactive

How did CC1=NN(c2ccc(S(=O)(=O)O)cc2Cl)C(=O)C1 do in these assays?
ARNT-TACC3 inh: inactive; Rin1-Abl PPI inh: inactive; AI-2 QS modul: inactive; sPLA2-III inh: inactive

How did O=C(NCCCn1ccnc1)C(=O)NCC1OCCCN1S(=O)(=O)c1ccc(Cl)cc1 (stereo not drawn) do in these assays?
ARNT-TACC3 inh: inactive; Rin1-Abl PPI inh: inactive; AI-2 QS modul: inactive; sPLA2-III inh: inactive

What do the screens show for `COc1ccc(C(=O)N/N=C/c2ccccn2)cc1OC`?
ARNT-TACC3 inh: inactive; Rin1-Abl PPI inh: inactive; AI-2 QS modul: inactive; sPLA2-III inh: inactive

Results for N=c1c(-c2nc3ccccc3[nH]2)cc(C(=O)c2ccco2)nn1-c1ccccc1 ?
ARNT-TACC3 inh: inactive; Rin1-Abl PPI inh: inactive; AI-2 QS modul: inactive; sPLA2-III inh: 25

What do the screens show for `C[C@@H]1CN([C@@H](C)CO)S(=O)(=O)c2ccc(C#C[C@@H](C)O)cc2O[C@@H]1CN(C)Cc1ccccn1`?
ARNT-TACC3 inh: inactive

Results for C[C@@H]1CN([C@H](C)CO)S(=O)(=O)c2ccc(C#CC3CCCCC3)cc2O[C@@H]1CN(C)Cc1cccnc1 ?
ARNT-TACC3 inh: inactive

Results for COc1ccc(C(=O)Nc2nnc(C3=COCCO3)o2)cc1 ?
ARNT-TACC3 inh: 58.1; Rin1-Abl PPI inh: inactive; AI-2 QS modul: inactive; sPLA2-III inh: inactive

What do the screens show for `COC(=O)c1cc(N2C(=O)C3C(C2=O)C2(C)C=CC3(C)O2)ccc1Cl` (stereo not drawn)?
AI-2 QS modul: -238.3

What do the screens show for `COC1=C(Br)C(=O)c2ncccc2C1=O`?
ARNT-TACC3 inh: 47; Rin1-Abl PPI inh: inactive; sPLA2-III inh: inactive

Results for c1cncc(-c2nnc(-c3cccnc3)nn2)c1 ?
ARNT-TACC3 inh: inactive; Rin1-Abl PPI inh: inactive; AI-2 QS modul: inactive; sPLA2-III inh: inactive

Results for Cc1ccc(C(=O)c2coc3cc([N+](=O)[O-])c(O)c([N+](=O)[O-])c23)cc1 ?
Rin1-Abl PPI inh: inactive; AI-2 QS modul: -90; sPLA2-III inh: inactive

How did COc1cc(/C=N\NC(=O)c2sc(N)nc2C)cc(OC)c1OC do in these assays?
ARNT-TACC3 inh: 49; Rin1-Abl PPI inh: inactive; AI-2 QS modul: inactive; sPLA2-III inh: inactive

Results for C[C@H](CO)N1C[C@H](C)[C@H](CN(C)C(=O)C2CCOCC2)Oc2ncc(C#CCc3ccccc3)cc2C1=O ?
ARNT-TACC3 inh: inactive

Results for CCc1ccc2[nH]c(=O)c(C3C(C#N)=C(N)Oc4c3ccc3cccnc43)cc2c1 (stereo not drawn) ?
ARNT-TACC3 inh: 48; Rin1-Abl PPI inh: 10; AI-2 QS modul: inactive; sPLA2-III inh: inactive

Results for CCC(=O)Nc1nc(N)n(-c2ccccc2)n1 ?
ARNT-TACC3 inh: inactive; Rin1-Abl PPI inh: inactive; AI-2 QS modul: inactive; sPLA2-III inh: inactive

Results for O=C(OCn1ncc(Br)c(Br)c1=O)c1ccc(F)cc1 ?
ARNT-TACC3 inh: inactive; Rin1-Abl PPI inh: inactive; AI-2 QS modul: -81

How did CCNC(=O)Nc1ccc2c(c1)C(=O)N(C)[C@H]1CC[C@@H](CC(=O)N[C@H](C)c3ccccc3)O[C@H]1CO2 do in these assays?
ARNT-TACC3 inh: active

How did Oc1ccc(N=Nc2ccccc2-c2nn[nH]n2)c(O)c1 do in these assays?
ARNT-TACC3 inh: 67; Rin1-Abl PPI inh: inactive; AI-2 QS modul: inactive; sPLA2-III inh: inactive

What do the screens show for `CCOC(=O)c1ccccc1NC(=O)CSc1ccc(-c2ccccn2)nn1`?
ARNT-TACC3 inh: 64; Rin1-Abl PPI inh: inactive; AI-2 QS modul: inactive; sPLA2-III inh: inactive

What do the screens show for `C[C@@H]1CN([C@@H](C)CO)C(=O)c2cccc(NC(=O)c3ccc(-c4nccs4)cc3)c2O[C@H]1CN(C)CC1CCCCC1`?
ARNT-TACC3 inh: inactive

Results for CCOc1cc2nc(-c3ccc(OC)c(OC)c3)nc(NCCCN3CCOCC3)c2cc1OC ?
ARNT-TACC3 inh: 55; Rin1-Abl PPI inh: inactive; AI-2 QS modul: inactive; sPLA2-III inh: inactive

Results for C[C@@H]1CN([C@H](C)CO)C(=O)c2cc(NS(=O)(=O)c3ccc(F)cc3)ccc2O[C@H]1CN(C)C(=O)Nc1ccc(C(F)(F)F)cc1 ?
ARNT-TACC3 inh: inactive

How did S=C(NCc1cccnc1)Nc1ccc(Oc2ccccc2)cc1 do in these assays?
ARNT-TACC3 inh: inactive; Rin1-Abl PPI inh: inactive; AI-2 QS modul: inactive; sPLA2-III inh: inactive

What do the screens show for `CC1=Nc2cc(C(=O)NCc3ccco3)ccc2Sc2ccc(C)cc21`?
ARNT-TACC3 inh: inactive; Rin1-Abl PPI inh: inactive; AI-2 QS modul: -98; sPLA2-III inh: inactive

What do the screens show for `COc1cc([N+](=O)[O-])cc(/C=N/NC(=O)c2cccnc2)c1O`?
ARNT-TACC3 inh: 72.9; Rin1-Abl PPI inh: inactive; AI-2 QS modul: inactive; sPLA2-III inh: inactive

Assay outcomes as filed in PubChem.
